# Source: PubChem BioAssay
# HepG2 tox: kills HepG2 cells in TGF-b inhibitor counter-screen. HepG2 CAGA-GFP viability, ATP luminescence, 18 h. Potency, µM (highest dose often 46.1 µM), inactives show at the highest dose activity change, negative = cytotoxicity, actives largely listed as cytotoxic. 0.76% of 410,000 active; further: potency means the concentration at half of the fitted maximal effect
#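 HepG2 CAGA-GFP cells (1000/well, DMEM with 1% FBS) received compound, then TGF-beta at 500 pg/mL final, and were incubated 18 hours at 37 degrees C. Viability was read by CellTiter-Glo luminescence. Media-only wells were set as complete cell-killing and DMSO as no toxicity.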
# DT40 TDP1 CPT: growth inhibition of DT40 Tdp1-/-;hTDP1 cells with camptothecin (screen for TDP1 inhibitors) | chicken DT40 Tdp1-/-;hTDP1 cells + 20 nM CPT, ATP luminescence, 48 h | Potency, µM (titrated, usually from 46.2 µM), for inactives: at the highest dose activity change, negative = growth inhibition, hits mostly inhibitors | 12% of 420,000 active | AID 686979; further: potency means the concentration at half of the fitted maximal effect; on the % scale 0 is the no-effect control and ±100 the full control effect; nearly all actives have a fitted effect of over 55% in size
#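 Chicken DT40 Tdp1-/- cells complemented with human TDP1, 400 cells/well, exposed to compounds plus 20 nM camptothecin for at least 48 h at 37 C; viability read as ATP content by CellTiter-Glo luminescence.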
# TDP1 block: TDP1 (human) enzyme inhibition | recombinant TDP1, AlphaScreen DNA substrate cleavage | 0.28% of 350,000 active | AID 485290 | Q9NUW8 | Potency, µM (doses to about 130 µM), inactives show at the top dose activity change, negative = inhibition, most hits filed as inhibitors; further: potency means the concentration at half of the fitted maximal effect; on the % scale 0 is the no-effect control and ±100 the full control effect; nearly all actives have a fitted effect of over 40% in size
# Target sequence (Q9NUW8 whole entry, looked up): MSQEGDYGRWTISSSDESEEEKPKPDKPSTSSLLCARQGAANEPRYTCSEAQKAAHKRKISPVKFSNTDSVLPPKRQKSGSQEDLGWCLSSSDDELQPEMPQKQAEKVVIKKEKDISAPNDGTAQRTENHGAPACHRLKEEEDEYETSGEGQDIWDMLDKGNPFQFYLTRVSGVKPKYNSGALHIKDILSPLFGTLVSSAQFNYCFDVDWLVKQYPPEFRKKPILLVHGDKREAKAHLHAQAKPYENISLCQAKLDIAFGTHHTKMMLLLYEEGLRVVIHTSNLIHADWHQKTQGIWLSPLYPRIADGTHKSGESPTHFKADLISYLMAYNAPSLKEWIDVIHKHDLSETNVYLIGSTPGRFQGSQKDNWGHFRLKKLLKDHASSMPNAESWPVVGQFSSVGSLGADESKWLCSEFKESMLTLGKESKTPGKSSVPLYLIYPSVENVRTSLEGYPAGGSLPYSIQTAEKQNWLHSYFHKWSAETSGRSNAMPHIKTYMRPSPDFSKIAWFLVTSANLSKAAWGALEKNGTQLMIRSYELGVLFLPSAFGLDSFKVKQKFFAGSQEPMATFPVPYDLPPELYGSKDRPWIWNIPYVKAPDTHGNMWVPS
#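 Enzyme-compound mixtures sat 15 min at room temperature, followed by a 5 min reaction with 15 nM final substrate and 10 min with AlphaScreen beads. Recombinant human Tdp1 was used at 1 nM final.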
# IL-1B inflam inh: blocks inflammasome-driven IL-1 beta release. THP-1 LPS/ATP IL-1B secretion, AlphaLISA, 16 h; stronger effect = lower value. activity change, % at 57.5 µM. 4.7% of 360,000 active. AID 743279; in the data active means activity change below about -50%; inconclusive means mostly about -30% to -49%; further: on the % scale 0 is the no-effect control and ±100 the full control effect
#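 Secreted IL-1B measured by AlphaLISA bead assay after 16 h compound exposure of THP-1 cells; compounds (final up to 57.5 uM) added 1 h before LPS (250 ng/mL) and ATP (1.25 mM) stimulation; lower signal means less secretion.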
# TGFb SMAD3 inh: inhibitors of TGF-b signaling; HepG2 CAGA-GFP TGF-b/SMAD3 reporter, GFP fluorescence, 18 h; TGF-beta stimulated, 500 pg/mL final; Potency, µM (titrated, usually from 46.1 µM), for the others: top-dose activity, negative = inhibition, most hits filed as inhibitors; 1.2% of 410,000 active; further: potency means the concentration at half of the fitted maximal effect; on the % scale 0 is the no-effect control and ±100 the full control effect; nearly all actives have a fitted effect of over 65% in size
#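 Using HEPG2 CAGA-GFP reporter cells at 1000 cells/well, we pinned test compounds, stimulated with recombinant TGF-beta (500 pg/mL final) and measured total well GFP after 18 h.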
# TDP1 cell noCPT: qHTS for Inhibitors of human tyrosyl-DNA phosphodiesterase 1 (TDP1): qHTS in cells in absence of CPT; 15% of 420,000 active; Potency, µM (series often up to 46.2 µM), for the others: at the highest dose activity change, negative = growth inhibition, usual class: inhibitors; DT40 Tdp1-/- hTDP1 cells, no CPT, ATP luminescence, 48 h; further: potency means the concentration at half of the fitted maximal effect; on the % scale 0 is the no-effect control and ±100 the full control effect; nearly all actives have a fitted effect of over 55% in size
#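 DT40 Tdp1-/-;hTDP1 cells, no CPT (DMSO vehicle only), 400 cells/well; compounds pin-transferred; ≥48 hr, 37 °C; CellTiter-Glo 30 min RT dark, luminescence read.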
# Active calls of the source: *; i = inactive; ? = inconclusive; . = no result shown; [ ] = dose if it differs, or a comment. Shown are actives, neighbours in structure and some others; about 18% of the full set was active somewhere. Unless noted, the call rests on the fitted dose curve; in most records, active means well fitted curve in the direction sought with a large enough effect; inconclusive means small, poorly fitted or top-dose-only effect, or another doubt; inactive means no such curve, though single readings can be large; an effect the other way counts as inactive or inconclusive.
SMILES,HepG2 tox,DT40 TDP1 CPT,TDP1 block,IL-1B inflam inh,TGFb SMAD3 inh,TDP1 cell noCPT
CCCCN(C(=O)c1cc2c(s1)CCC2)c1c(N)n(CCC)c(=O)[nH]c1=O,1%,7%,.,8,-14%,14%
CCCC(=O)N1CCC1(C)C(=O)Nc1cc(-c2ccccc2)nn1C (stereo not given),-8%,?,.,92,14%,-74%
CCN(CC)C(=O)C1=C(C)N(Cc2ccccc2)C(=O)C(CC(=O)NCCN2CCOCC2)C1 (stereo not given),5%,4%,.,9,7%,-15%
CC(C)C(NC(=O)CSCc1ccc([N+](=O)[O-])cc1)C(C)C,4%,?,5%,i,-16%,?
O=C(C1COc2ccccc2O1)N1CCN(c2nc3c(F)cccc3s2)CC1 (stereo not given),-14%,?,0%,.,?,23µM*
CCc1cccc(NC(=O)CS(=O)Cc2nc(-c3ccc(C)cc3)oc2C)c1 (stereo not given),-30%,?,5%,9,-34%,16µM*
Cc1ccc(CNC(=O)CN(C(=O)N2CCN(C)CC2)S(=O)(=O)c2ccc(C)cc2)cc1,1%,8%,0%,-12,-12%,-9%
O=c1cc(N2CCCCC2)[nH]c(=O)n1C1CCCCC1,-3%,-19%,.,7,-6%,0%
Cc1ccc(C(C)C)c(OCc2ccc(C(=O)N/N=C/c3ccc(C(=O)O)cc3)cc2)c1,39%,?,.,15,40%,?
CC(C)(C)C(=O)N1CCN(c2nc3ccc(Cl)cc3s2)CC1,3%,?,.,?,0%,23µM*
CCOc1ccc(C2C(C(N)=O)=C(C)Nc3nc(SCc4ccccc4)nn32)cc1 (stereo not given),-22%,-18%,-6%,.,0%,-2%
Cc1ccc(NC(=O)Cn2c(=O)n(Cc3ccco3)c(=O)c3ccc(C(=O)NC4CCCC4)cc32)c(C)c1,-12%,16µM*,-7%,.,-5%,16µM*
CCNC(=S)N(Cc1cccs1)Cc1cc2cc(OCC)ccc2[nH]c1=O,-4%,?,0%,-2,-2%,16µM*
COC1C=CC=C(C)C(=O)NC2=CC(=O)C(N)=C(CC(C)CC(OC)C(O)C(C)C=C(C)C1OC(N)=O)C2=O (stereo not given),-78%,0.16µM*,.,-92*,-93%,0.18µM*
COc1ccc(C(C[N+](=O)[O-])c2c(C)cc3ccccn23)cc1 (stereo not given),18%,10µM*,6%,-7,6%,18µM*
O=C(C1=C(O)C(=O)N(CC2CCCO2)C1c1cccc(O)c1)c1ccco1 (stereo not given),-13%,5%,.,11,4%,3%
CCOC(=O)CSc1nc2ccc(NC(=O)c3ccc(Cl)cc3)cc2s1,-56%,-27%,3%,.,?,?
Cc1ccc(-c2cc(C(F)F)n3ncc(C(=O)N4CCN5CCCC5C4)c3n2)cc1 (stereo not given),-8%,15µM*,7%,?,27%,?
CCOC(=O)C1CCN(C(=O)C2CCCN(c3ncnc4c3nc3n4CCCCC3)C2)CC1 (stereo not given),8%,?,4%,-5,-5%,18µM*
COc1cc2c(cc1OC)CN(C(=O)c1ccc(OC)c(S(=O)(=O)N3CCCC3)c1)CC2,-7%,?,11%,-8,2%,29µM*
COCCN(C(=O)COc1ccccc1C#N)c1c(N)n(Cc2ccccc2)c(=O)[nH]c1=O,12%,-20%,-4%,-9,4%,-16%
CCn1cc2nc(SCc3cccc(OC)c3)n(Cc3ccc(Cl)cc3)c(=O)c2n1,-23%,16µM*,-2%,.,-8%,13µM*
COc1ccc(CNC(=O)Cn2c(=O)nc(-c3ccccc3)c3cc(Cl)ccc32)cc1OC,-3%,?,4%,.,-1%,?
CCOc1ccc(CCNC(=O)CCNC(=O)c2ccc(Br)cc2)cc1OCC,0%,9%,1%,-4,-1%,-2%
c1nc(NCCN2CCOCC2)c2cc(-c3ccc4c(c3)OCO4)ccc2n1,.,?,9%[56.1 µM],.,.,?
SMILES,HepG2 tox,DT40 TDP1 CPT,TDP1 block,IL-1B inflam inh,TGFb SMAD3 inh,TDP1 cell noCPT
Cc1sc(NC(=O)CN(CCc2ccccc2)C(=O)C2CC2)c(C(N)=O)c1C,-11%,?,3%,8,-8%,?
COc1ccc(C2=C(Nc3ccc(Br)c(C)c3)c3ccccc3C2=O)cc1,-38%,7.3µM*,12%,.,14µM*,12µM*
Cc1cccc(NS(=O)(=O)c2ccc(Cl)c(C(=O)Nc3ccccc3C)c2)c1,-22%,?,0%[2.28 µM],.,?,15µM*
CCCCNC(=S)Nc1ccc(-c2nc3ccc(C)cc3s2)cc1,-1%,?,0%,6,-1%,18µM*
COc1ccc(C2C(C(=O)Nc3cc(OC)c(OC)c(OC)c3)c3ccccc3C(=O)N2C)cc1 (stereo not given),25%,1.5µM*,3%,95,?,1.8µM*
Cc1csc2c(N3CCN(C(=O)Nc4ccc(Cl)c(Cl)c4)CC3)ncnc12,-29%,?,3%,-78*,?,21µM*
CN(C)CCCNC(=O)C[C@H]1C[C@H](C(=O)N2CCCCC2)[C@@]2(CCc3ccccc3)c3[nH]c4cc(CCC(=O)N(C)C)ccc4c3CCN2C1=O,-21%,-5%,0%[56.1 µM],-10,-25%,-9%
Cc1cc(N2CCCCC2)nc2ccc(NC(=O)c3cccc(Cl)c3)cc12,-35%,23µM*,8%,.,-2%,21µM*
Cn1c2c(c(=O)n(C)c1=O)C(C(F)(F)F)(C(F)(F)F)N=C(C1CCCCC1)N2,1%,18µM*,5%,-11,-4%,26µM*
C=CCOC(/C=C/c1ccccc1)C[Si](C)(C)C (stereo not given),-18%,.,9%,.,-23%,.
CCc1ccc(C(=O)CN2C(=O)NC3(CCCCCC3)C2=O)cc1,-10%,?,-2%,-27,11%,23µM*
Cc1ccc2scc(N3CCCCC3)c(=O)c2c1,-15%,9%,-7%,.,-1%,4%
Cc1ccc(-c2cc(-c3ccc4c(c3)NC(=O)CO4)nc3c2COc2ccc(C)cc2-3)cc1,-1%,?,3%,.,?,2.1µM*
O=C(CN1C(=O)c2cccc([N+](=O)[O-])c2C1=O)N1CCN(S(=O)(=O)c2ccccc2)CC1,-9%,6%,2%,8,-2%,3%
